Experimental findings from PubChem BioAssay are described below.

The nature of assay [1]: small molecules captured by biotinylated probe aFSTL3 – biochemical, small-molecule microarray, fluorescence 635/667, stem cell growth factor project, primary screen (AID 1064).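 Also: measures binding of the biotinylated anti-FSTL3 antibody to printed compounds.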 Conditions: higher = more signal.
Assay [2] is described as follows: binders from COS7 lysate, DM2A8 probe, primary screen, torsin A project, cell lysate, small-molecule microarray, fluorescence 635/667 (AID 1065). Conditions: higher = more signal, COS7 lysate expressing mutant human TOR1A.
Assay [3] can be described thus: small molecules captured by biotinylated probe aFGF2 – biochemical, small-molecule microarray, fluorescence 635/667, stem cell growth factor project, primary screen (AID 1067).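 Also: measures binding of biotinylated aFGF2 protein to printed compounds on slides; z-score merges feature fluorescence and signal-to-noise across triplicate slides.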 The conditions noted are these: higher = more signal.
Assay [4] is described as follows: small molecules captured by biotinylated probe aFGF10 – biochemical, small-molecule microarray, fluorescence 635/667, stem cell growth factor project, primary screen (AID 1071).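 Also: score merges 667 nm spot intensity and signal to noise from triplicate slides.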 Conditions: higher = more signal.
Assay [5] concerns the target Neurogenic locus notch homolog protein 2 (Homo sapiens) (UniProt Q04721). In words: small molecules binding Notch2 protein – biochemical, small-molecule microarray, 635 nm fluorescence, stem cell growth factors, primary screen (AID 1073). The conditions noted are these: higher = more signal.
Assay [6] concerns the target Pro-neuregulin-1, membrane-bound isoform (Homo sapiens) (UniProt Q02297). In words: small molecules binding neuregulin-1 protein – biochemical, small-molecule microarray, fluorescence 635/667, psychiatric disease protein project, primary screen (AID 1075).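 Also: score combines 667 nm spot fluorescence with signal to noise.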 The conditions noted are these: NRG1 binding, 635 nm fluorescence, higher = more signal.
In assay [7] the test system is Neuregulin-1 EGF-like domain. In words: small molecules binding NRG1 EGF domain – biochemical, small-molecule microarray, 635 nm fluorescence, primary screen (AID 1081).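 Also: binding of the protein to compounds printed on small-molecule microarray slides.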 Conditions: higher = more signal.
The nature of assay [8]: FRG1 expression reporter modulators in myotubes – cell-based, C2C12 myotubes, firefly/Renilla luciferase, luminescence, FRG1 inhibition for FSHD, primary screen (AID 1084). The conditions noted are these: FRG1 promoter luciferase, higher = more signal, called active from +8 up or from −8 down.
Assay [9] in a line: small molecules captured by biotinylated probe aFST – biochemical, small-molecule microarray, fluorescence 635/667, stem cell growth factor project, primary screen (AID 1086).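 Also: score merges 667 nm fluorescence with signal-to-noise of each printed compound spot.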 Conditions: higher = more signal.
A short description of assay [10]: binders of probe aHhip on microarray, primary screen, stem cell growth factor project, biochemical, small-molecule microarray, fluorescence 635/667 (AID 1087).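 Also: score merges spot fluorescence at 667nm with spot signal to noise ratio.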 The conditions noted are these: higher = more signal.

Each structure is given as a SMILES string. The source made the active and inactive calls.

Chain of Neurogenic locus notch homolog protein 2 (Homo sapiens) (Q04721 whole entry, looked up, canonical isoform): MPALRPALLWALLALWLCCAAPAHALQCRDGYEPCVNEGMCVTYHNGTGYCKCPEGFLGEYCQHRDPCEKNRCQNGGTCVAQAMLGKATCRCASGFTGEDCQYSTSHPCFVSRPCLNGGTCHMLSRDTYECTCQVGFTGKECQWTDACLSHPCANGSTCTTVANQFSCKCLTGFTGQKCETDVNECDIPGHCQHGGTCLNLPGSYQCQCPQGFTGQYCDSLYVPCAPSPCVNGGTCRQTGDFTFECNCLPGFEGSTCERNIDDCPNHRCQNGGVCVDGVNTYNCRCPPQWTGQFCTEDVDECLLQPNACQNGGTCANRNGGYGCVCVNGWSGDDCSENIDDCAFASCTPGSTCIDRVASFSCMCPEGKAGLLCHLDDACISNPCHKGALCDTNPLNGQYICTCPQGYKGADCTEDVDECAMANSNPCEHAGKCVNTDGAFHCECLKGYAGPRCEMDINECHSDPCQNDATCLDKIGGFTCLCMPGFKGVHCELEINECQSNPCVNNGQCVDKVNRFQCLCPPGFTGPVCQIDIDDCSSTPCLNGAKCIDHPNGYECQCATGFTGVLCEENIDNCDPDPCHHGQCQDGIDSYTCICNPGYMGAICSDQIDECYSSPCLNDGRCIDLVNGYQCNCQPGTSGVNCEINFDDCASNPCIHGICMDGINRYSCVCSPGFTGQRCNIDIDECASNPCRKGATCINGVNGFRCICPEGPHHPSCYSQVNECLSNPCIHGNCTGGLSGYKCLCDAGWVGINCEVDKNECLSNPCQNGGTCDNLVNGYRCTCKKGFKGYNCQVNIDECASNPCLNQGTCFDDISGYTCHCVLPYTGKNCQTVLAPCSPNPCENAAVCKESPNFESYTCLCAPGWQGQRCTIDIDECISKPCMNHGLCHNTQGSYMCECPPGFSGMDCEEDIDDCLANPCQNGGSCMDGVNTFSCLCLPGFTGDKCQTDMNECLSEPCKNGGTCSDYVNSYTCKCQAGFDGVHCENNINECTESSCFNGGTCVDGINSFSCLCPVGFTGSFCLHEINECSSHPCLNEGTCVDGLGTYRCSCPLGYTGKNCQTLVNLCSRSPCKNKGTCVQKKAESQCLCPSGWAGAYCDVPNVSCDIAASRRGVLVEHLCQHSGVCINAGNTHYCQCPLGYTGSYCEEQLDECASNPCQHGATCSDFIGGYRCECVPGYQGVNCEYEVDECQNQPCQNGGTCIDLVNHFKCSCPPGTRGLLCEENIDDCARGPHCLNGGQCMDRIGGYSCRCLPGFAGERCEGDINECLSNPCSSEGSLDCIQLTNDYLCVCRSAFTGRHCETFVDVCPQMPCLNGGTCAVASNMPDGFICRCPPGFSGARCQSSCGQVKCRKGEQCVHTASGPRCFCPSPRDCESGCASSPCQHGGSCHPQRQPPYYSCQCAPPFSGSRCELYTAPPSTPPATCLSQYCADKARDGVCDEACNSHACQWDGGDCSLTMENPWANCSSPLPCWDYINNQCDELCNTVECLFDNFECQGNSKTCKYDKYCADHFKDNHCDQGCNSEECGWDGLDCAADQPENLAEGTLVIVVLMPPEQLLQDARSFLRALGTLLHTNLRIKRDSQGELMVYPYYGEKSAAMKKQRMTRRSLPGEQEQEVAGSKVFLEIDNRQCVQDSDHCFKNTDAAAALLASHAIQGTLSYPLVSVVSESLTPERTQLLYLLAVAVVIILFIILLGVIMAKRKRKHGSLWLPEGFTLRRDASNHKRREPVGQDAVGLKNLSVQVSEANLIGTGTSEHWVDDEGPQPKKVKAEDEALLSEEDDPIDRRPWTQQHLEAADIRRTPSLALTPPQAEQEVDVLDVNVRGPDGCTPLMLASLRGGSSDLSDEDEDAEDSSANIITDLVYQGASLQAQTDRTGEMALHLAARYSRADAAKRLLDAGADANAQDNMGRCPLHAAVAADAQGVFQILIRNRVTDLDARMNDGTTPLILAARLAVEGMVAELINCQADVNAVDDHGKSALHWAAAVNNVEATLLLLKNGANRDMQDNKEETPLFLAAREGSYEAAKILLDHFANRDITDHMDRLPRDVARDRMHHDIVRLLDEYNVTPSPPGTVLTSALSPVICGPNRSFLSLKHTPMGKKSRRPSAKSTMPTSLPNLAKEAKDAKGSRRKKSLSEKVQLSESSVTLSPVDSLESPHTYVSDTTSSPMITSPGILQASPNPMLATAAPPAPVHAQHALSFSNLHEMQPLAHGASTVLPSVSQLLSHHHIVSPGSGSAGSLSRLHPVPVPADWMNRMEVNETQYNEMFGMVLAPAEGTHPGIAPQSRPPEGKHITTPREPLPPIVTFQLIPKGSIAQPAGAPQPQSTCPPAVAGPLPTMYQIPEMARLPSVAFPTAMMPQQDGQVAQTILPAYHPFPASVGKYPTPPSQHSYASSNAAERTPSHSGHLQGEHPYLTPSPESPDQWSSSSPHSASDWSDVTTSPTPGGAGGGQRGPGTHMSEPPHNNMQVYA
Chain of Pro-neuregulin-1, membrane-bound isoform (Homo sapiens) (Q02297 whole entry, looked up, the tested form may be a part, canonical isoform): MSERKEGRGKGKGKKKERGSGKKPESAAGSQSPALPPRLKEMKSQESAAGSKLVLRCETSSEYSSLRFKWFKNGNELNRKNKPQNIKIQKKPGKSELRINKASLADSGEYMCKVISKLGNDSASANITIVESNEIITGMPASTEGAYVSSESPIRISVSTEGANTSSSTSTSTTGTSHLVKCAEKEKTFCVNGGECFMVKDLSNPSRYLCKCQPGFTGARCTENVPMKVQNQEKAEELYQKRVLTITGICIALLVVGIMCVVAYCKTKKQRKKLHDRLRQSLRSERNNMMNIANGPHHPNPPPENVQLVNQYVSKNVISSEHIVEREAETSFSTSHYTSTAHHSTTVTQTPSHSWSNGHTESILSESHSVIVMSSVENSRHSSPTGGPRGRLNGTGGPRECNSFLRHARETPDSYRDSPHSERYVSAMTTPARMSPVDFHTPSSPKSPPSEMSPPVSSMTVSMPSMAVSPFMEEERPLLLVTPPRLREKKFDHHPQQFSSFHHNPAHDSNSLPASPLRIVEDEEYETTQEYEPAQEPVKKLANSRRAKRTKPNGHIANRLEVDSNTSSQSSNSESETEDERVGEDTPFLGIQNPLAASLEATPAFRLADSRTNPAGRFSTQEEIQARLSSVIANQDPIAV

As for `COC(OC)[C@@H](C)[C@H](OC)[C@@H](C)[C@H](OC)c1ccccc1`, the composite z-score in [1] is -0.405; in assay [2], 0.594; in assay [3] it was -0.138; in [4], 0.238; in [5], -0.0257; in [6] it was -0.445. Moreover, the figures for the composite z-score in assay [7], in assay [9] and in assay [10] were -0.561, -0.0188 and -0.0645, respectively. In addition, in assay [8], the z-score was -0.406 (inactive).
For `C=CC[C@@H]1C=C[C@H](ON=CC[C@@H]2C=C[C@H](OC(C)=O)[C@@H](COC(C)=O)O2)[C@@H](CO)O1`, the composite z-score is -0.256 in assay [1]; 0.52 in assay [2]; -0.0864 in assay [3]; 0.75 in assay [4]; 1.12 in assay [5]; 1.06 in assay [6]. Moreover, the composite z-score in assay [7] was 1.11; in assay [9] it was 1.06; in assay [10], -0.314. Further, the z-score in assay [8] was 0.411 (inactive).
In the case of `CC(C)CN1CCc2nc(-c3ccccc3)c3c(c2C1)CO[C@@H](C)C3`, the composite z-score in assay [1] was -0.277; in [2] it was 0.306; in assay [3], -0.0291; in [4] it was 0.923; in assay [5], 1.31; in assay [6], 0.43. The composite z-score in [7] is 0.846; in assay [9], 0.147; in assay [10] it was -0.16. Also, in assay [8], the z-score was 0.955 (inactive).
With `COC(=O)CC=C[C@@H](C)[C@@H](C=NOC[C@@H](O)COCc1ccco1)NS(=O)(=O)c1ccc(C)cc1`, the composite z-score in assay [1] is -0.568; in assay [2] it was 0.9; in [3], -0.162; in assay [4], -0.28; in assay [5], -0.572; in [6] it was -0.767. Further, the composite z-score in assay [7] is -0.929; in [9], -0.0225; in assay [10] it was -0.0237. The z-score in assay [8] is 0.184 (inactive).
Regarding `COC(=O)[C@H](C)NC(=O)CCC1CC(OC(=O)NCCc2ccc(F)cc2)CC2(CCCC(COC(=O)NCC3CCCCC3)O2)O1` (stereo not given in full), the composite z-score in [1] was -0.429; in [2], 0.437; in assay [3], -0.116; in [4], 0.605; in assay [5], 1.32; in assay [6] it was 0.618. The composite z-score in assay [7] is 1.06; in assay [9], 0.486; in assay [10], -0.143. Besides, the z-score in assay [8] was 0.617 (inactive).
With `COC(=O)[C@H](C)NC(=O)CCC1CC(OC(=O)NCc2cccc3ccccc23)CC2(CCCC(COC(=O)NCc3ccccc3)O2)O1` (stereo not given in full), the composite z-score in assay [1] is -0.425; in assay [2], -0.261; in assay [3], 0.026; in [4], 0.329; in assay [5] it was 1.39; in [6], 0.853. Moreover, the composite z-score in assay [7] is 0.78; in assay [9] it was 0.2; in [10] it was -0.374. Moreover, in assay [8], the z-score is 2.13 (inactive).
Take `COCC#Cc1ccc([C@@H]2N[C@H](C(=O)O)CC[C@H]2C)cc1`: the composite z-score is -0.308 in assay [1]; -0.087 in [2]; -0.12 in assay [3]; 0.0921 in [4]; 0.314 in assay [5]; -0.595 in assay [6]. In addition, the figures for the composite z-score in [7], in assay [9] and in assay [10] were -0.616, 0.399 and 0.132, respectively. The z-score in assay [8] is -1.34 (inactive).
Consider `CO[C@@H]1C=CCC(=O)N[C@@H](C)C(=O)OC[C@@H](NS(=O)(=O)c2ccc(C)cc2)[C@H](C)C=CCC(=O)OC[C@H]1C`, for which the composite z-score is -0.296 in assay [1]; 0.43 in assay [2]; -0.238 in assay [3]; 0.199 in [4]; -0.765 in assay [5]; -0.589 in [6]. The figures for the composite z-score in assay [7], in assay [9] and in [10] were -0.919, -0.0849 and 0.21, respectively. In assay [8], the z-score was -1.04 (inactive).
Regarding `COc1ccc2c(c1)O[C@@H](c1cccc(C(F)(F)F)c1)[C@H](O)C2=O`, the composite z-score in assay [1] was -0.609; in assay [2], -0.184; in [3], -0.131; in [4], 0.452; in assay [5] it was 0.242; in assay [6], 0.0761. Moreover, the composite z-score in assay [7] is 0.4; in assay [9], 0.0335; in assay [10], -0.236. In assay [8], the z-score was -0.682 (inactive).
As for `CCOC(=O)[C@H](Cc1ccccc1)NC(=O)CCC1CC(OC(=O)NCCc2ccc(F)cc2)CC2(CCCC(COC(=O)NCCC(C)C)O2)O1` (stereo not given in full), the composite z-score in assay [1] was -0.397; in assay [2], 0.813; in assay [3], -0.0296; in assay [4], -0.409; in assay [5], 1.28; in [6] it was 0.539. Besides, the composite z-score in assay [7] is 1.02; in assay [9], 0.296; in assay [10] it was -0.201. Also, the z-score in [8] was -0.214 (inactive).
As for `COC(=O)[C@@H]1CC[C@H](C)[C@@H](c2ccc(Br)cc2)N1C[C@H](O)CN=[N+]=[N-]`, the composite z-score in assay [1] was -0.0566; in [2], 0.143; in assay [3], -0.0925; in assay [4] it was 0.171; in assay [5], -0.0324; in [6], 0.374. The composite z-score in assay [7] was -0.0594; in assay [9] it was -0.193; in [10], 0.478. In [8], the z-score is 0.348 (inactive).
With `CCN1C(=O)[C@H]2[C@H]3[C@H](O)[C@H](O)CC(=NNC(=O)OCc4ccccc4)[C@@H]3CC[C@H]2C1=O`, the composite z-score in assay [1] was 0.18; in assay [2], -0.287; in assay [3], -0.153; in assay [4], 0.0519; in assay [5], -0.311; in [6], -0.003. Besides, the composite z-score in assay [7] was -0.514; in assay [9] it was 0.302; in assay [10], -0.249. The z-score in [8] is 0.639 (inactive).
